Experimental findings from PubChem BioAssay (NCATS) are described below.

Molecules are shown by their SMILES. Results filed as inconclusive are left out. Calls of active or inactive are those of the source. Calls follow the shape of the dose curve; as a rule, active = well fitted inhibition curve with a large enough effect; inconclusive = small, poorly fitted or top-dose-only effect, or effect the other way; inactive = flat fitted curve, though single readings scatter. Peptide text beside a SMILES is read from it.

ATP-dependent 6-phosphofructokinase (Trypanosoma brucei brucei), sequence (O15648 whole entry, looked up): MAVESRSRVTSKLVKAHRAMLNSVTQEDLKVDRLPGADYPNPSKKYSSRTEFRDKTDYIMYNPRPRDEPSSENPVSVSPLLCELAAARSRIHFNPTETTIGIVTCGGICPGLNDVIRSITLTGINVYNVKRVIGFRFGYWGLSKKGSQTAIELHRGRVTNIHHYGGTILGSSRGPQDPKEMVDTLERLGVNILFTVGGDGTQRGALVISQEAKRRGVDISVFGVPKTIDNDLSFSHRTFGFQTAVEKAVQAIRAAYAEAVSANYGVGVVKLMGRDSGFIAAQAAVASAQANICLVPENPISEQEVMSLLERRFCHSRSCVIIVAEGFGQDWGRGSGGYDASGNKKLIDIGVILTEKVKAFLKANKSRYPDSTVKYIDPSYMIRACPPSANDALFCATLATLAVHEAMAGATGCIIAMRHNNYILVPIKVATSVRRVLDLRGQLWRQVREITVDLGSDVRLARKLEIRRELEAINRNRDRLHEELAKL

This experiment concerns the target ATP-dependent 6-phosphofructokinase (Trypanosoma brucei brucei) (UniProt O15648). Kind of experiment: qHTS Assay to Find Inhibitors of T. brucei phosphofructokinase: hit validation (AID 492961).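 Also: luminescence reports ADP formed as PFK phosphorylates fructose-6-phosphate with ATP.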 Particulars: T. brucei PFK, ADP-Glo luminescence; series mostly up to 24.3 µM. An excerpt: NIH Molecular Libraries Probe Production Network [MLPCN] NIH Chemical Genomics Center [NCGC] Grant: 1 R03 MH092153-01 PI Name: Malcolm Walkinshaw, University of Edinburgh NCGC Assay Overview: Various species of the protozoan family Trypanosomatidae are responsible for a range of serious human diseases in tropical and subtropical areas of the world. […] Many of the disorders caused by trypanosomatids are fatal if left untreated, but most currently used drugs are inefficient and toxic. […] Oxidative metabolism involving the mitochondrial tricarboxylic acid cycle and oxidative phosphorylation are repressed in these parasites, and recent RNA interference (RNAi) experiments have shown that even partial depletion of certain individual glycolytic enzymes can lead to the death of cultured parasites. One such glycolytic enzyme, phosphofructokinase (PFK), catalyzes the formation of fructose-1,6-bisphosphate (F1,6BP) and ADP from fructose-6-phosphate (F6P) and ATP, and in many metabolic circumstances makes an important contribution to the control of flux through the glycolytic pathway. As a specific glycolytic target, PFK is particularly attractive as it catalyzes the first irreversible step in glycolysis, and structural and kinetic studies have shown very substantial and essential differences from corresponding host enzymes, allowing for the discovery of parasite-selective inhibitors. The goal of this screen is to find small-molecule inhibitors of T. brucei PFK using a biochemical assay that measures PFK activity as a function of ADP production. A luminescence-based assay for T. brucei PFK activity has been developed which uses luciferase to detect production of ADP. Traditional luciferase-based nucleotide detection reagents rely on ATP production as a direct substrate for the luciferase reaction; however, PFK catalyzes the transfer of a phosphate from ATP to F6P, resulting in the net depletion of ATP. To directly measure the ADP product of the PFK reaction, we used the ADP-Glo detection kit (Promega), which utilizes two separate reactions to 1) deplete all remaining uncatalyzed ATP and 2) convert all remaining ADP to ATP, which is then detected through a traditional luciferase-coupled reaction. Compounds were screened as a concentration-titration series that ranged from 57 uM to 0.7 nM.
NCGC Assay Protocol Summary: Substrate buffer was dispensed into white, solid 1536-well plates at 3uL/well in 0.1M triethanolamine (TEA) buffer, pH 8.0, containing final concentrations of 5 mM MgCl2, 0.01% Tween20, 0.5 mM fructose-6-phosphate (F6P) and 0.1mM ATP. Then, 23 nL of compounds or DMSO were delivered to each well using a pin tool. One uL T. brucei PFK (0.1M TEA, 0.01% Tween20, 0.1% bovine serum albumin (BSA) and 1.25nM PFK, final concentrations) was then dispensed, and plates were incubated at room temperature for 45 min. The luminescent detection reagent, ADP-Glo (Promega), was then added in two steps: the first reagent, ADP-Glo (which converts remaining uncatalyzed ATP), was added at 2.5uL/well and incubated for ten minutes at room temperature, and the second component, Kinase Detection reagent (which converts ADP to ATP as a substrate for luciferase-based luminescence), was added immediately after at 5uL/well, followed by one final ten minute room temperature incubation. The plates were measured on a ViewLux plate reader for luminescent signal using a clear filter with a one second exposure. The %Activity was determined from the corrected luminescence values. As no specific T. brucei PFK inhibitors have been identified in the literature, 1x (1.25nM) and 0x PFK enzyme controls (untreated) were included to normalize %Activity of identified inhibitors; 0x enzyme values corresponded to 100%Activity (full inhibition), while 1x PFK enzyme values were used to normalize 0%Activity (no inhibition). Concentration-response curves were fitted to the signals arising from the resulting luminescence. […]
In the case of `C[C@H]1CS(=O)(=O)CCN1/N=C\c1ccc([N+](=O)[O-])o1`, the outcome was inactive.

For `CC(=O)N(C[C@@H](C)C(=O)O)c1c(I)cc(I)c(N)c1I`, the outcome was inactive.

`CC(=O)[C@@]1(O)CC[C@H]2[C@H]3C[C@@H](C)C4=CC(=O)C=C[C@]4(C)[C@@]3(F)[C@@H](O)C[C@]21C`: the molecule was classed as inactive.

As for `CC[C@H](CO)NCCN[C@@H](CC)CO`, the molecule was classed as inactive.

In the case of `Nc1nc2ncc(CNc3ccc(C(=O)NC(CCC(=O)O)C(=O)O)cc3)nc2c(=O)[nH]1` (stereo not given), the molecule was classed as inactive.

Consider `CS(=O)(=O)c1ccc([C@H](O)[C@H](CF)NC(=O)C(Cl)Cl)cc1`, for which the molecule was classed as inactive.

As for `CCC(=O)[C@@]1(C)[C@H](C)C[C@@H]2[C@@H]3CCC4=CC(=O)C=C[C@@]4(C)[C@H]3[C@H](O)C[C@]21C`, the result was inactive.

In the case of `COCC(=O)Nc1c(I)c(C(=O)NC[C@@H](O)CO)c(I)c(C(=O)N(C)C[C@@H](O)CO)c1I`, the molecule was called inactive.

In the case of `C[C@H](Oc1ccccc1)C(=O)N[C@@H]1C(=O)N2[C@@H]1SC(C)(C)[C@@H]2C(=O)O`, the call was inactive.

Take `C[C@]12CCC(=O)C=C1CCC1C2C(=O)C[C@]2(C)C1CC[C@]2(O)C(=O)CO` (stereo not given in full): the outcome was inactive.

Turning to `C[N+]12CCC(CC1)[C@@H](OC(=O)C(O)(c1ccccc1)c1ccccc1)C2`, the call was inactive.

Turning to `C[C@H](O)Cn1cnc2c1c(=O)n(C)c(=O)n2C`, the molecule was called inactive.

On to `C[C@H](CCC(=O)O)[C@H]1CC[C@@H]2[C@@H]3[C@@H](O)C[C@H]4C[C@@H](O)CC[C@@]4(C)[C@H]3CC[C@@]21C`, for which the outcome was inactive.

Turning to `COC1CC(O[C@H]2/C(C)=C/CC3CC(C[C@]4(CCC(C)C(C5CCCCC5)O4)O3)OC(=O)[C@H]3C=C(C)/C(=N/O)C4OC/C(=C\C=C\[C@@H]2C)[C@@]43O)OC(C)C1O` (stereo not given in full), the outcome was inactive.

Regarding `C[C@@H](C(=O)O)c1ccc(C(=O)c2ccccc2)s1`, the result was inactive.

As to `CC(=C(CCOP(=O)(O)O)SC(=O)c1ccccc1)N(C=O)Cc1cnc(C)nc1N`, the result was inactive.

With `COc1ccc([C@@H]2CC(=O)c3c(O)cc(O[C@H]4O[C@@H](CO[C@H]5O[C@@H](C)[C@@H](O)[C@@H](O)[C@@H]5O)[C@@H](O)[C@@H](O)[C@@H]4O)cc3O2)cc1O`, the call was inactive.

Turning to `COC(=O)N/N=C/C1=C[N+](=O)c2ccccc2[N+]1=O`, the result was inactive.

`COc1ccc2cc(C(C)CO)ccc2c1` (stereo not given): the result was inactive.

Take `CC1CCC(C(C)C)C(=O)C1` (stereo not given): the call was inactive.

Consider `CN1CCO[C@H](c2ccccc2)c2ccccc2C1`, for which the call was inactive.

Take `CC(=O)N[C@H](CC(C)C)C(=O)O`: the result was inactive.

For the molecule `C1CCN2C[C@@H]3C[C@@H](CN4CCCC[C@H]34)[C@H]2C1`, the result was inactive.

In the case of `CC(=O)OCC(=O)[C@@]1(O)CC[C@@H]2[C@H]3CCC4=CC(=O)C=C[C@]4(C)[C@]3(F)[C@@H](O)C[C@@]21C`, the call was inactive.

Take `CCCCC[C@H](O)/C=C\[C@H]1[C@H](C/C=C\CCCC(=O)O)[C@@H](O)C[C@H]1O` (tested in a mixture with another compound): the molecule was classed as inactive.

Consider `CC[C@H](Cc1c(I)cc(I)c(N)c1I)C(=O)O`, for which the call was inactive.

Regarding `C[C@H](C(=O)O)c1cccc(Oc2ccccc2)c1`, the molecule was called inactive.

Turning to `NCC1CCC(N)C(O[C@@H]2C(O)[C@H](O[C@H]3OC(CO)C(O)C(N)C3O)[C@@H](N)C[C@H]2N)O1` (stereo not given in full), the call was inactive.

For the molecule `CC(=O)O[C@]1(C(C)=O)CC[C@@H]2[C@@H]3C=C(C)C4=CC(=O)CC[C@@]4(C)[C@H]3CC[C@]21C`, the molecule was classed as inactive.

For `C#C[C@]1(O)CCC2C3CCC4=CC(=O)CCC4C3CC[C@@]21C` (stereo not given in full), the molecule was called inactive.

On to `CCCCCCCCCc1ccc(OCCOCCOCCOCCOCCOCCOCCOCCOCCO)cc1`, for which the molecule was classed as inactive.

On to `CC(C)=CCC[C@](C)(O)C1CC=C(C)CC1` (stereo not given in full), for which the result was inactive.

Take `CCN1CCC[C@@H](OC(=O)C(c2ccccc2)c2ccccc2)C1`: the molecule was classed as inactive.

In the case of `CCC(=O)OCC(=O)[C@@]1(OC(=O)CC)[C@H](C)C[C@@H]2[C@@H]3[C@H]([C@@H](O)C[C@@]21C)[C@]1(C)C=CC(=O)C=C1C[C@@H]3Cl`, the call was inactive.

With `CN1CCN([C@@H](c2ccccc2)c2ccc(Cl)cc2)CC1`, the molecule was classed as inactive.

Regarding `CN(C)CCn1nnnc1SCC1=C(C(=O)O)N2C(=O)[C@@H](NC(=O)Cc3csc(N)n3)[C@@H]2SC1`, the molecule was classed as inactive.

With `CCC1OC(=O)CC(O)C(C)[C@@H](O[C@@H]2OC(C)[C@H](O[C@@H]3C[C@@](C)(O)C(O)C(C)O3)C(N(C)C)C2O)[C@H](CC=O)CC(C)C(=O)/C=C/C(C)=C/[C@@H]1COC1OC(C)C(O)C(OC)[C@@H]1OC` (stereo not given in full), the outcome was inactive.

Take `COC(=O)C1=C(C)NC(C)=C(C(=O)OC(C)C)[C@H]1c1cccc2nonc12`: the molecule was called inactive.

Take `COC(=O)C(Cc1ccccc1)NC(=O)C(N)CC(=O)O` (stereo not drawn) (H-Asp-Phe-OMe; configuration not given here): the molecule was called inactive.

Take `O=C(O)[C@@H]1[C@@H]2C[C@H]3c4[nH]c5ccccc5c4CCN3C[C@@H]2CC[C@@H]1O`: the call was inactive.
